Our source for the NADPH fluorescence slope values is PubChem BioAssay.

SMILES strings stand for the structures. Active and inactive are the calls of the source.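 How the source made its calls: active means NADPH fluorescence slope more negative than the mean of all samples by about 3 SD, 99.7% confidence; inactive means the rest.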

For the experiment, the target named is Voltage-gated potassium channel subunit beta-2 (Rattus norvegicus) (UniProt P62483). Kind of experiment: KvBeta positive modulators, primary screen, biochemical, NADPH fluorescence (AID 623).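 Further: fluorescence intensity change per second fitted from 20 to 320 s.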 The note with it: Recombinant KvBeta, NADPH fluorescence decrease slope, 10 min; at 10 µM; stronger effect = lower value.
Sequence of Voltage-gated potassium channel subunit beta-2 (Rattus norvegicus) (P62483 whole entry, looked up): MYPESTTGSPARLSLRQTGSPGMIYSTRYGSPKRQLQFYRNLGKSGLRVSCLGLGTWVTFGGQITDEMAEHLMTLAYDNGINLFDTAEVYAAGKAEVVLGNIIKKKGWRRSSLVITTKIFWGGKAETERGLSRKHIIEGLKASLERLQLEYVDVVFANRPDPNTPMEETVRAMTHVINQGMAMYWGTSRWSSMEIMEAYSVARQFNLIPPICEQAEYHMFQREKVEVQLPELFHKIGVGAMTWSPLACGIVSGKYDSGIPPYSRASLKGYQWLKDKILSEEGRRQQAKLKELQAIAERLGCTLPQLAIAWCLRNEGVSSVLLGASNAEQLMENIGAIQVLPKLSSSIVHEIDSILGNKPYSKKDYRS
Regarding `c1ccc(-n2ncc3c(N4CCCCC4)ncnc32)cc1`, the NADPH fluorescence slope is -3.8e-05 (inactive). The result for `CCCCn1cnc2c1c(=O)n(C)c(=O)n2C` reads -1.9e-05 (inactive); that for `CCOC(=O)C1=C(C)Nc2nnnn2C1c1ccc(OC)c(Br)c1` (centres undefined), -1.5e-05 (inactive); that for `Cc1ccc(S(=O)(=O)Nc2nc3ccccc3nc2NCc2ccco2)cc1`, 6.7e-06 (inactive). The value for `CCOC(=O)c1ccc2ncc(C(=O)OCC)c(NCCN(C)C)c2c1` was -3.1e-05 (inactive). The result for `N#Cc1c2n(c(=S)n(-c3ccccn3)c1=O)CCCCC2` reads -4.9e-05 (inactive); that for `Cc1ccc2nc(-c3ccc4c(c3)OCCO4)cc(C(=O)O)c2c1`, -4e-05 (inactive); that for `N#Cc1c(N)c(C(=O)c2ccccc2)n2c1CCCC2`, -1.7e-05 (inactive). Turning to `COCCn1c(COc2ccc(Cl)cc2)nnc1SCC(N)=O`, the NADPH fluorescence slope was -6e-05 (inactive). The value for `CC1Cc2ccccc2N1S(=O)(=O)c1cccc(C(=O)OCC(=O)NC2CCS(=O)(=O)C2)c1` (centres undefined) was -4.3e-05 (inactive); that for `C=CCn1c(SCC(=O)NC2CCCCC2)nnc1-c1sc(N)nc1C` was -3.2e-05 (inactive). Regarding `Cc1ccc(CSc2nc3c(c(=O)[nH]2)CCC3)cc1`, the NADPH fluorescence slope is -2.9e-05 (inactive). The value for `Cc1nnc(NC(=O)c2ccco2)s1` was -3.3e-05 (inactive); that for `CCN(CC)c1ccc2cc(NC(=O)CCC(=O)O)c(=O)oc2c1` was -5.3e-06 (inactive). The result for `CCCCC(=O)NCCc1ccc(S(N)(=O)=O)cc1` reads -5.1e-05 (inactive); that for `COc1ccc(NC(=O)CN(c2cc(C)cc(C)c2)S(=O)(=O)c2c(C)noc2C)cc1OC`, -2.2e-05 (inactive); that for `COc1cccc(NC(=O)N[C@@H](Cc2ccccc2)C(=O)O)c1`, -3.6e-05 (inactive). The value for `COc1cccc(C2=Nn3c(nnc3-c3ccccc3O)SC2)c1` was 2.8e-05 (inactive); that for `CC(=O)C1=C(C)Nc2ncnn2C1c1cccc(OCc2ccccc2)c1` (centres undefined) was 4.9e-06 (inactive); that for `O=C1C(C=NCCCn2ccnc2)=C(O)c2ccccc21` was -2.7e-05 (inactive). In the case of `CS(=O)(=O)NCC(c1cccnc1)N1CCN(c2ccc(F)cc2)CC1` (centres undefined), the NADPH fluorescence slope was -4.2e-05 (inactive). The value for `CN(C)c1nc(Oc2ccc(=O)n(C)n2)nc(N2CCOCC2)n1` was 1.5e-05 (inactive); that for `O=C(Nc1ccc(N2CCOCC2)cc1)c1cc2ccccc2o1` was 1.9e-05 (inactive); that for `Cn1nnnc1SCC(=O)NC1CCCCC1` was 4.4e-07 (inactive). With `CCn1nc(CC(=O)Nc2nnc(CC(=O)N3CCCCC3)s2)c2ccccc2c1=O`, the NADPH fluorescence slope is -2.5e-05 (inactive). Regarding `c1ccc(C(Cc2nc(-c3ccccn3)no2)c2ccccc2)cc1`, the NADPH fluorescence slope was -6.2e-05 (inactive). The value for `COCCNC(=O)CCc1nc(-c2ccccc2)no1` was 2.6e-05 (inactive); that for `CC1(C)CC(=O)N(CC(=O)NCc2ccccc2)c2ccccc2S1(=O)=O` was 1.2e-05 (inactive). Take `CCN1C(=O)Cc2cc(S(=O)(=O)N3CCOCC3)ccc21`: the NADPH fluorescence slope is 2.6e-05 (inactive). The value for `COc1cc2c(C#N)c(N3CCOCC3)nc(N)c2c(N)n1` was -2.1e-06 (inactive); that for `Cc1ccc(S(=O)(=O)N2CCCC2C(=O)OCc2nc3ccccc3s2)cc1` (centres undefined) was -5.7e-05 (inactive); that for `COC(=O)CNC(=O)COC(=O)c1cc(Cl)cc(Cl)c1N` was 1.6e-05 (inactive). The result for `CCCCn1c(=O)[nH]c(=O)c2c1nc(-c1ccncc1)n2CCOC` reads -4.3e-05 (inactive); that for `O=C(CCn1c(=O)oc2ccccc21)N1CCCCCC1`, -5.9e-05 (inactive).

`Cc1cc(C)n(-c2cc(N3CCOCC3)nc(-c3ccccc3)n2)n1`: the NADPH fluorescence slope was -1.3e-05 (inactive). The value for `CCOC(=O)C1=C(NC#N)OC(C)=C(C)C1c1ccc(O)cc1` (centres undefined) was -1.5e-05 (inactive); that for `CCOc1cc(-c2nc(-c3ccccc3OC)no2)cc(OCC)c1OCC` was -4.7e-05 (inactive); that for `COc1ccc(-n2nnnc2SCC(=O)N2CCOCC2)cc1` was -4.9e-05 (inactive).

Take `COc1cc(NC(=O)C(C)Oc2ccccc2)c(C(=O)O)cc1OC` (centres undefined): the NADPH fluorescence slope is -2.5e-05 (inactive).
